Measurements taken from PubChem BioAssay (EPA / NIEHS).
Records with an inconclusive call do not appear. Activity calls are given as the source filed them. Rule for the calls, unless noted: active = hit-call score of the fitted dose curve at least 0.9, where 1 is the maximum; inactive = score below 0.9.

Key:
[1] = molecular target: Nuclear respiratory factor 1 (Homo sapiens) (UniProt Q16656); assay: ATG_NRF1_CIS: Attagene CIS-FACTORIAL HepG2 Assay for human Nuclear Respiratory Factor 1 (NRF1) Orphan Gene (AID 2282987); settings: HepG2 NRF1 cis-element reporter, Attagene multiplex; actives raise or lower the signal
Summary of the method: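 HepG2 cells transiently transfected with multiple cis-regulated reporter units, exposed 24 h. Reporter mRNAs measured by RT-PCR, fluorescent labelling, HpaI digestion and capillary electrophoresis; bidirectional fitting against DMSO.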

[2] = ATG_NFI_CIS: Attagene CIS-FACTORIAL HepG2 Assay for human Nuclear Factor I (NFI) (AID 2282989); settings: HepG2 cis-regulatory reporter, NFI response element transcription; actives raise or lower the signal
Summary of the method: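 Read-out: reporter mRNA via RT-PCR plus capillary electrophoresis with fluorescence detection. Transiently transfected HepG2 (endogenous TF activity on cis promoters), 24 h compound exposure; gain or loss of signal fitted against DMSO.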

[3] = molecular target: Myc proto-oncogene protein (Homo sapiens) (UniProt P01106); assay: ATG_Myc_CIS: Attagene CIS-FACTORIAL HepG2 Assay for human Myelocytomatosis (Myc) Proto-Oncogene Transcription Factor (AID 2282990); settings: HepG2, Attagene cis-reporter transcription factor activity; actives raise or lower the signal
Summary of the method: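 Cells of the HepG2 human liver line bear multiple cis-driven reporter transcription units. Reporter mRNA after 24 h exposure is reverse-transcribed, amplified, labelled and resolved by capillary electrophoresis, with gain- or loss-of-signal fitting relative to DMSO.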

[4] = ATG_NF_kB_CIS: Attagene CIS-FACTORIAL HepG2 Assay for human Nuclear Factor Kappa B (NF-kB) (AID 2282991); settings: HepG2 Attagene cis-factorial NF-kB reporter mRNA; actives raise or lower the signal
Summary of the method: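 HepG2 cells transfected with cis-promoter-driven reporter units, so endogenous transcription factor activity is measured. Reporter mRNA quantified 24 h after dosing by RT-PCR and capillary electrophoresis, with bidirectional fitting against DMSO.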

[5] = ATG_NRF2_ARE_CIS: Attagene CIS-FACTORIAL HepG2 Assay for human Nuclear Factor Erythroid 2 Related Factor 2 (NFR2) response to Antioxidant Response Elements (ARE) (AID 2282992); settings: HepG2 Attagene ARE/NRF2 reporter, transcription factor activity; actives raise or lower the signal;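 for AC50: reporter mRNA level measured by RT-PCR and capillary electrophoresis fluorescence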
Summary of the method: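 Readout: reporter mRNA quantified by RT-PCR plus FAM-labelled primer extension, HpaI digestion and capillary electrophoresis, 24 h after dosing transfected HepG2 cells. Gain or loss of signal is fitted bidirectionally against DMSO baseline.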

[6] = ATG_Oct_MLP_CIS: Attagene CIS-FACTORIAL HepG2 Assay for human Octamer-Binding Transcription Factor (Oct) (AID 2282993); settings: HepG2 Attagene cis-factorial Oct reporter, mRNA; actives raise or lower the signal
Summary of the method: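 Read-out: reporter mRNA via RT-PCR plus capillary electrophoresis of 6-FAM-labelled fragments. Transiently transfected HepG2, 24 h exposure, endogenous TF activity on cis elements. Gain or loss of signal fitted relative to DMSO.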

[7] = molecular target: Cellular tumor antigen p53 (Homo sapiens) (UniProt P04637); assay: ATG_p53_CIS: Attagene CIS-FACTORIAL HepG2 Assay for human p53 Transcription Factor (AID 2282994); settings: HepG2 p53 cis-element reporter, Attagene mRNA; actives raise or lower the signal
Summary of the method: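 Read-out: reporter mRNA by RT-PCR plus capillary electrophoresis with fluorescence detection. Human HepG2 liver cells carried transfected multi-reporter cis-element constructs, dosed 24 h. Gain or loss of signal fitted bidirectionally against DMSO control.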

[8] = BSK_3C_TissueFactor: BioMAP Diversity Plus: 3C Assay for Tissue Factor Biomarker Activity (AID 2282997); settings: BioMAP 3C HUVEC, tissue factor biomarker readout; actives raise or lower the signal
Summary of the method: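 In this endothelial system, HUVEC are treated for 24 h and Tissue Factor is assessed by ELISA, normalised to DMSO.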

[9] = BSK_3C_VCAM1: BioMAP Diversity Plus: 3C Assay for Vascular cell adhesion molecule 1 (VCAM1) Biomarker Activity (AID 2282999); settings: BioMAP 3C HUVEC, VCAM1 ELISA, cytokine-stimulated; actives raise or lower the signal
Summary of the method: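 Activity fitted in both directions relative to DMSO, with ELISA measurement of the surface marker on primary HUVEC (3C) at 24 h post-treatment; parallel SRB staining (0.1% SRB, TCA-fixed, 560 nm) flagged overt cytotoxicity.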

[10] = BSK_4H_Eotaxin3: BioMAP Diversity Plus: 4H Assay for Eotaxin 3 Biomarker Activity (AID 2283000); settings: primary human endothelial cells (HUVEC); actives raise or lower the signal
Summary of the method: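 ELISA quantitation of CCL26 (Eotaxin-3) protein from chemically dosed human vascular endothelial cells at 24 h; increases and decreases both scored relative to DMSO-treated baseline.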

[11] = molecular target: human Peroxisome Proliferator-activated Receptor alpha (PPARa), PPARA (gene 5465) (UniProt Q07869); assay: ATG_PPARa_TRANS: Attagene TRANS-FACTORIAL HepG2 Assay for human Peroxisome Proliferator-activated Receptor alpha (PPARa) (AID 2283001; active = hit-call score of the fitted dose curve at least 0.9, where 1 is the maximum)
Summary of the method: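 Transfected HepG2 cells treated with test chemical for 24 h. RNA isolated, reverse-transcribed with oligo(dT), PCR-amplified, FAM-labelled and HpaI-digested. Fragments sized by capillary electrophoresis; gain-of-signal fit relative to DMSO.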

[12] = molecular target: human Peroxisome Proliferator-activated Receptor delta (PPARd), PPARD (gene 5467) (UniProt Q03181); assay: ATG_PPARd_TRANS: Attagene TRANS-FACTORIAL HepG2 Assay for human Peroxisome Proliferator-activated Receptor delta (PPARd) (AID 2283002; active = hit-call score of the fitted dose curve at least 0.9, where 1 is the maximum)
Summary of the method: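 Cell-based TRANS reporter: HepG2, transient MRTU transfection, 24 h exposure. Readout = reporter mRNA (RT-PCR/CE, 6-FAM). Gain-of-signal fit vs DMSO control.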

[13] = read-out: Intercellular Adhesion Molecule 1 (ICAM1), ICAM1 (gene 3383); assay: BSK_3C_ICAM1: BioMAP Diversity Plus: 3C Assay for Intercellular Adhesion Molecule 1 (ICAM1) Biomarker Activity (AID 2283003); settings: primary human endothelial cells (HUVEC); actives raise or lower the signal
Summary of the method: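 ELISA read-out of ICAM-1; HUVEC (primary human), 3C system, 24 h post-dosing; bidirectional fit vs DMSO baseline.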

[14] = BSK_3C_Proliferation: Cell Proliferation Assessment in the BioMAP Diversity Plus: 3C Assay (AID 2283006); settings: primary human endothelial cells (HUVEC);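 for AC50: potency may reflect either rise or fall in cell number versus DMSO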
Summary of the method: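 HUVEC, sub-confluent; 48 h chemical exposure; 10% TCA fix, 0.1% SRB stain, A560 total protein. Gain or loss of signal fitted both directions vs DMSO control.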

[15] = molecular target: Peroxisome proliferator-activated receptor gamma (Homo sapiens) (UniProt P37231); assay: ATG_PPARg_TRANS: Attagene TRANS-FACTORIAL HepG2 Assay for human Peroxisome Proliferator-activated Receptor-gamma (PPARg) (AID 2283007; active = hit-call score of the fitted dose curve at least 0.9, where 1 is the maximum)
Summary of the method: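 HepG2 cells are transiently transfected with GAL4-UAS reporter units driven by chimeric NR-Gal4 fusions and dosed for 24 h. Reporter mRNA is quantified by RT-PCR, 6-FAM labelling, HpaI digestion and capillary electrophoresis. Induction is scored against DMSO.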

[16] = molecular target: Nuclear receptor subfamily 1 group I member 2 (Homo sapiens) (UniProt O75469); assay: ATG_PXR_TRANS: Attagene TRANS-FACTORIAL HepG2 Assay for human Pregnane X Receptor (PXR) (AID 2283008; active = hit-call score of the fitted dose curve at least 0.9, where 1 is the maximum)
Summary of the method: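 Trans-factorial format: exogenous NR-Gal4 fusion activity, not endogenous factor, in transfected human HepG2 liver cells. After 24 h dosing, RNA isolated, reverse-transcribed, amplified and resolved by capillary electrophoresis; induction scored versus DMSO.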

[17] = BSK_3C_uPAR: BioMAP Diversity Plus: 3C Assay for Urokinase-type plasminogen activator receptor (uPAR) Biomarker Activity (AID 2282998); settings: BioMAP 3C HUVEC, uPAR biomarker ELISA; actives raise or lower the signal
Summary of the method: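 HUVEC primary cells; 24 h post-dose; uPAR by ELISA; gain or loss of signal fitted bidirectionally vs DMSO baseline.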

[18] = molecular target: human Retinoic Acid Receptor beta (RARb), RARB (gene 5915) (UniProt P10826); assay: ATG_RARb_TRANS: Attagene TRANS-FACTORIAL HepG2 Assay for human Retinoic Acid Receptor beta (AID 2283004; active = hit-call score of the fitted dose curve at least 0.9, where 1 is the maximum)
Summary of the method: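 Fluorescent capillary-electrophoresis detection of GAL4-UAS reporter mRNA defines the endpoint, with induction over DMSO-treated wells scored as activity. Transiently transfected human hepatoma HepG2 cells expressing exogenous NR–Gal4 proteins are exposed to test chemicals for 24 h.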

Measured: AC50

Chain of Nuclear receptor subfamily 1 group I member 2 (Homo sapiens) (O75469 whole entry, looked up, the tested form may be a part): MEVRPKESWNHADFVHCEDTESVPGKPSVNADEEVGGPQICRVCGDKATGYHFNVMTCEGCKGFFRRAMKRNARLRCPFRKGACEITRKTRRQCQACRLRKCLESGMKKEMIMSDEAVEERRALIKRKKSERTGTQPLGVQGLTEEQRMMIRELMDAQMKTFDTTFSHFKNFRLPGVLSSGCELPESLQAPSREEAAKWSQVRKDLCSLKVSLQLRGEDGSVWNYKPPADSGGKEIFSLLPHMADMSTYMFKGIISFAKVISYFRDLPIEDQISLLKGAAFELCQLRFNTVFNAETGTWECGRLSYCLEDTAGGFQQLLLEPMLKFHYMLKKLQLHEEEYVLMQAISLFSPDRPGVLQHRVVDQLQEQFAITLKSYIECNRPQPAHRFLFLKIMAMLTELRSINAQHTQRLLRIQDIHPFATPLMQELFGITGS
Chain of Cellular tumor antigen p53 (Homo sapiens) (P04637 whole entry, looked up): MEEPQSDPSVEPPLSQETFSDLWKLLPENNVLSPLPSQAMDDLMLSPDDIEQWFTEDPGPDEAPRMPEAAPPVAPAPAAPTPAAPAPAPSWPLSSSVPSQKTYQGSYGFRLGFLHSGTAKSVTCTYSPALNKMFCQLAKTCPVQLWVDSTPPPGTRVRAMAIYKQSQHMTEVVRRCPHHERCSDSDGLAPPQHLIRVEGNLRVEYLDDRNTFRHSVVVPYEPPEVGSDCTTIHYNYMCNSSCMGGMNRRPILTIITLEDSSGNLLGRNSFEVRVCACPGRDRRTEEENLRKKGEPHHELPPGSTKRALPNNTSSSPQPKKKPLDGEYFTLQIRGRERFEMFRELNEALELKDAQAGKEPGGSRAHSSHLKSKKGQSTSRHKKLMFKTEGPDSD
Chain of Nuclear respiratory factor 1 (Homo sapiens) (Q16656 whole entry, looked up): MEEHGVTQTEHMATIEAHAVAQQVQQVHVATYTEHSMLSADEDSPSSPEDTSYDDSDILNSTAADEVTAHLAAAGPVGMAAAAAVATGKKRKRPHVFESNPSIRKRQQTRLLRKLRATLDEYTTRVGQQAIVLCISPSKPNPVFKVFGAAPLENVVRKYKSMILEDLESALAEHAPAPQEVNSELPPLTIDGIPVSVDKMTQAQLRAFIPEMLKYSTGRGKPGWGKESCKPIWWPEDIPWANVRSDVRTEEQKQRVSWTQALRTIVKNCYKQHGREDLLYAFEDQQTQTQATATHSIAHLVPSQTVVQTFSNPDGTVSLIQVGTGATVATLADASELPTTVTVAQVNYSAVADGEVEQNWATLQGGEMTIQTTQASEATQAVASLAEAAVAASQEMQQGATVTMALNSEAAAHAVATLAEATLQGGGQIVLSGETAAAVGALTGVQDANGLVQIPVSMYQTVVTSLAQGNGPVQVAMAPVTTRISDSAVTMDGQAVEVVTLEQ
Chain of Myc proto-oncogene protein (Homo sapiens) (P01106 whole entry, looked up): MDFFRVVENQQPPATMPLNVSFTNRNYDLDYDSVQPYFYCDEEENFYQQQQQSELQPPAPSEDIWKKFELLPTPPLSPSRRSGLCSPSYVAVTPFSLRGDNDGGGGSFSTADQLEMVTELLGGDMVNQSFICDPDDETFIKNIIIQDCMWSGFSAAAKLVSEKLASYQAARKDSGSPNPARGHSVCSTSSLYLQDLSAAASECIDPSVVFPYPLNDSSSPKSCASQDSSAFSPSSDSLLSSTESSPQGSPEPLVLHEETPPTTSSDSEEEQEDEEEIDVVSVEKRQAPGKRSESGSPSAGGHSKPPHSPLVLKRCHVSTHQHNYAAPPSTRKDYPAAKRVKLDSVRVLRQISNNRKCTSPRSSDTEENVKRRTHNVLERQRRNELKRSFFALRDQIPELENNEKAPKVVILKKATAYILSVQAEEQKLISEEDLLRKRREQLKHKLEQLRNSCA
Chain of human Peroxisome Proliferator-activated Receptor delta (PPARd), PPARD (gene 5467) (Q03181 whole entry, looked up): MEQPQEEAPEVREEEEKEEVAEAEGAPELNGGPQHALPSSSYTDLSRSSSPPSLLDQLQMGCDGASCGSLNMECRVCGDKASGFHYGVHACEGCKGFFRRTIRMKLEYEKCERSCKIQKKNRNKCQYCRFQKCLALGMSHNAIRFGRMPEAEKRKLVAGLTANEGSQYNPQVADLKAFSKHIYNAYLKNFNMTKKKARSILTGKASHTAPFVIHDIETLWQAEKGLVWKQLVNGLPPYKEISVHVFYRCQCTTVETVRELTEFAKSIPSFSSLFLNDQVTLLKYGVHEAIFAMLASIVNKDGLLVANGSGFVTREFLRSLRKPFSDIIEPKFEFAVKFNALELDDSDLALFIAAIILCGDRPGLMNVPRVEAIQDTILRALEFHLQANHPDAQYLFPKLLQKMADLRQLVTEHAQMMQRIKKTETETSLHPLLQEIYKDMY
Chain of human Peroxisome Proliferator-activated Receptor alpha (PPARa), PPARA (gene 5465) (Q07869 whole entry, looked up, the tested form may be a part): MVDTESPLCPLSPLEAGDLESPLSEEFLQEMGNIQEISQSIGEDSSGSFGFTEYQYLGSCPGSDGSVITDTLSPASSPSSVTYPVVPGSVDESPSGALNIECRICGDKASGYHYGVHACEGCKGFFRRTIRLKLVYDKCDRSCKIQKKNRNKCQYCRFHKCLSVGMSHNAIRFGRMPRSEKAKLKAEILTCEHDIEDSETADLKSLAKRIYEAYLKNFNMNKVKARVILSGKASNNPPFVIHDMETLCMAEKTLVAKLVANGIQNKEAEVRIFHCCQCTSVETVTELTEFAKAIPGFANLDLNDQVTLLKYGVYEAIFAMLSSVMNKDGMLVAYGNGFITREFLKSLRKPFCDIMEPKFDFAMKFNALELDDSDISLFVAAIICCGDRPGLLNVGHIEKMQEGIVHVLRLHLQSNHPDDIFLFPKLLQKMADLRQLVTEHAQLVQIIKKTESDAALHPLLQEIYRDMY
Chain of human Retinoic Acid Receptor beta (RARb), RARB (gene 5915) (P10826 whole entry, looked up, the tested form may be a part): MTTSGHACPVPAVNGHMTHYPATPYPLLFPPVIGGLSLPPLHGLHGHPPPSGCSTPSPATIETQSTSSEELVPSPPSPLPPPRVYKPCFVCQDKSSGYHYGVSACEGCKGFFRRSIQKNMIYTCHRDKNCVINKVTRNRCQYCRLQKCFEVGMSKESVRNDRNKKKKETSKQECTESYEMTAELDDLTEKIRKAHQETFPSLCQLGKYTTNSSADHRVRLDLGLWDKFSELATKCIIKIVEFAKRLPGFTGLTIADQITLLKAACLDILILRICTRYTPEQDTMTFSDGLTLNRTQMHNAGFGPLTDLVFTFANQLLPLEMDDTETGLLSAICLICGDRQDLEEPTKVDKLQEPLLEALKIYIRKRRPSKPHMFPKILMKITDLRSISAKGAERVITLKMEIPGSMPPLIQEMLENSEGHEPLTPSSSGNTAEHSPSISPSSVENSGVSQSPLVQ
Chain of Peroxisome proliferator-activated receptor gamma (Homo sapiens) (P37231 whole entry, looked up, the tested form may be a part): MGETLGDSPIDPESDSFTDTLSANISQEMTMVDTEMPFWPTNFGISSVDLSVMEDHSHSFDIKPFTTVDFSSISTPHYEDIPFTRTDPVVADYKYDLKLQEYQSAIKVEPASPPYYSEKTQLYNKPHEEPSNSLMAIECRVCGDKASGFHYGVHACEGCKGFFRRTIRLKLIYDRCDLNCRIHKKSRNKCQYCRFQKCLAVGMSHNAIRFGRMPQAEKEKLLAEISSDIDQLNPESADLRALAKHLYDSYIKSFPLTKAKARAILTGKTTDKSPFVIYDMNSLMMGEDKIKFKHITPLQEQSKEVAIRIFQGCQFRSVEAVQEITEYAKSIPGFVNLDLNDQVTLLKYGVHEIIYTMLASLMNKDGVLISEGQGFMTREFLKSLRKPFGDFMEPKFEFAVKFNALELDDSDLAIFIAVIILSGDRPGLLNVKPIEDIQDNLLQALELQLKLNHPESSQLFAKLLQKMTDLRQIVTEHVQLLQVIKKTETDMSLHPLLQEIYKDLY

Cc1cc(N=Nc2ccccc2C)ccc1N
active: [5] 7.21 µM | [6] 20.4 µM | [10] 14.2 µM | [14] 13 µM | [15] 18.3 µM | [16] 20.7 µM
not listed: [17] | [18]
inactive: all other assays above

O=C(N[C@H](c1ccccc1)[C@@H]1CN2CCC1CC2)c1c(Cl)ccc(C(F)(F)F)c1Cl
active: [5] 3.02 µM | [17] 17.7 µM | [14] 29.7 µM | [16] 0.226 µM
not listed: [7] | [9] | [11] | [15] | [18]
inactive: all other assays above

[O-][Cl+]O
not listed: [9] | [11] | [12] | [15] | [17] | [18]
inactive: all other assays above

CC(C)N(Cc1ccccc1)C(=O)C(C)(C)C
active: [16] 0.556 µM
not listed: [9] | [11] | [12] | [15]
inactive: all other assays above
